Data taken from PubChem BioAssay AID1672 (Johns Hopkins Ion Channel Center, 2009).
In all, about 310,000 compounds went through this assay and about 2,600 (0.84%) were called active.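 How the source made its calls: active means fluorescence ratio B-score at or below minus 3 SD of library scores, with starting-brightness B-score within 2 SD (cut at about -4.2 in these data); inactive means the rest.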 This excerpt belongs to a sample that is enriched for actives.

Each compound was assayed against Inward rectifier potassium channel 2 (Mus musculus) (UniProt P35561) (assay: inhibitors of mouse Kir2.1 inward-rectifier potassium channel (AID 1672;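 further: channel flux triggered by added potassium and thallium sulfate stimulus; B-score of peak minus minimum fluorescence over baseline after thallium stimulus; more negative B-score means stronger Kir2.1 block with less thallium influx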)). Conditions: HEK293-Kir2.1, FluxOR thallium flux fluorescence; at 10 µM; hits give low values.
Sequence of Inward rectifier potassium channel 2 (Mus musculus) (P35561 whole entry, looked up): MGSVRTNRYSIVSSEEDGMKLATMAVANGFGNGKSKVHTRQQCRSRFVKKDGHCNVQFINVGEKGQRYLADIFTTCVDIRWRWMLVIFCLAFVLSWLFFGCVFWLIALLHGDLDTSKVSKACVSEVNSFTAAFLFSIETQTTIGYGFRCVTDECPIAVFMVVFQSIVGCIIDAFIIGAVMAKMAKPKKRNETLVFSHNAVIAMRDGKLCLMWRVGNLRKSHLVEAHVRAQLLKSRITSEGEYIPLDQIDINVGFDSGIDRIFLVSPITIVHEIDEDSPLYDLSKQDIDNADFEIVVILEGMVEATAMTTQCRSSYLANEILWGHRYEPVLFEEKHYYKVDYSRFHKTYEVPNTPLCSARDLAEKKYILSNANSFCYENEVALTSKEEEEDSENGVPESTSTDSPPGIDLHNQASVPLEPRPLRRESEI

B-score, inactive:
Cc1ccc(C)c(-c2nnc(NC(=O)CS(=O)(=O)c3ccccc3)o2)c1 1.4
O=C(Nc1ccccc1)N1CCN(Cc2ccccc2)CC1 0.76
CCCCN1C(N)=NC[C@@H]1CC1CCCCC1 -1.04
COc1ccc(CCNC2=C(Cl)C(=O)N(Cc3ccccc3)C2=O)cc1OC -1.89
CCCCn1c(N)c(N(CCOC)C(=O)c2sc3ccccc3c2Cl)c(=O)[nH]c1=O -0.1
O=C1[C@H]2[C@@H](c3ccc(Cl)cc3)N3C(=O)N(c4cccc(F)c4)C(=O)[C@@]3(Cc3ccccc3)[C@H]2C(=O)N1C1CCCCC1 1.66
O=C(NCCc1ccco1)C(=O)NCCC1CCCCN1S(=O)(=O)c1ccccc1 (stereo unspecified) -0.4
CC1CCc2[nH]c3ccc(C(=O)N(C)CC(=O)Nc4cccc(F)c4)cc3c2C1 (stereo unspecified) -0.84
C#CCNC(=O)[C@H](Cc1ccc(C(=O)c2ccccc2)cc1)NC(=O)OC(C)(C)C -2.31
C=CCOc1ccc(/C=C/C(=O)OC(C)C(=O)Nc2ccc(NC(C)=O)cc2)cc1 (stereo unspecified) 1.98
COc1ccccc1S(=O)(=O)c1c(C)cc(C)[nH]c1=O -1.21
CCCCn1c(N)c(N(CCOC)C(=O)c2cccc(S(=O)(=O)N(C)c3ccccc3)c2)c(=O)[nH]c1=O -1.94
CC(=O)Nc1cccc(C(=O)OCC(=O)NCc2cc(C)c(O)c(C)c2)c1 -1.5
Cc1ccc(OCC(O)CN2CCN(CC(O)COc3ccc(C)cc3Cl)CC2)c(Cl)c1 (stereo unspecified) 0.66
CC1CN(CCCOc2ccccc2-c2ccccc2)CC(C)O1 (stereo unspecified) -4.04
OCCNCCOc1ccc(Cl)c(Cl)c1 0.04
NC(=O)c1cc(S(=O)(=O)NCCCc2ccco2)cs1 -1.45
Cc1noc(C)c1CSCC(=O)Nc1ccc(Br)cc1Cl 0.74
CN(c1ccccc1)S(=O)(=O)c1ccc(NC(=O)COc2ccccc2)cc1 -1
CC(C)N(C(=O)c1ccc(-c2ccccc2F)cc1)C(C)C -0.06
COc1ccc(NS(=O)(=O)c2ccc(C)c(C(=O)N(C)Cc3ccc(OC)cc3OC)c2)cc1 0.75
CCCOc1ccc(C2c3c(oc4cc(C)c(C)cc4c3=O)C(=O)N2CCCN2CCOCC2)cc1 (stereo unspecified) 0.6
COC(=O)[C@@]12CCCN1[C@H](c1ccc(-c3ccc(F)cc3)c(OC)c1)[C@H]1C(=O)N(C)C(=O)[C@H]12 -0.2
Cc1cc(C)cc(NC(=O)CSc2ccccc2)c1 0.12
O=S(=O)(O)Oc1c[nH]c2ccccc12 0.01
CC1(C)C/C(=N/Nc2ccc([N+](=O)[O-])cc2[N+](=O)[O-])C(C)(C)O1 -0.99
COc1cc(/C=N/NC(=O)c2cc(-c3ccccc3C)nc3ccccc23)cc(OC)c1O 0.05
COc1ccc(NC(=O)CSc2nnc(Cc3ccccc3)c(=O)n2N)cc1 -1.28
CC1CCN(C(=O)c2ccc3c(c2)NC(=O)CN3)CC1 -1.15
Cc1cc(Nc2ccc(Br)cc2)nc2ccccc12 -0.01
COc1ccccc1CC(=O)NCCc1c[nH]c2ccccc12 -0.19
C=CCOc1cccc(C2C(C(=O)c3ccc(C)o3)=C(O)C(=O)N2c2nnc(C)s2)c1 (stereo unspecified) -2.11
Cn1cccc1-c1nc2ccccc2n1C -0.13
CC(O)CNCCOc1cccc(Oc2ccccc2)c1 (stereo unspecified) -2.96
CC(=O)Nc1cccc(C(=O)OCC(=O)Nc2nnc(-c3ccccc3)o2)c1 -2.17
CN(Cc1ccccc1F)C(=O)C(Cc1ccccc1)NC(=O)c1ccccc1 (stereo unspecified) -1.09
Cc1ccc(-c2cc(C(=O)NC3CCN(Cc4ccccc4)CC3)c3ccccc3n2)cc1 0
Cc1cccc(N2CC(C(=O)Nc3ccccc3N3CCCC3)CC2=O)c1C (stereo unspecified) 0.2
CN(CC(=O)Nc1cccc(F)c1)C(=O)C1=COCCO1 -0.96
O=C(COC(=O)Cc1c[nH]c2ccccc12)NCCc1ccccc1 -1.86
COc1cccc2[nH]c(C(=O)NCCc3ccccc3)cc12 0.06
Cc1nn(CCOc2ccccc2)c(=O)n1-c1ccccc1F -0.66
Cc1ccc(NC(=O)c2cnc(SCC(=O)NCC3CCCO3)n(C)c2=O)cc1 (stereo unspecified) 0.42
Cc1csc(NC(=O)c2ccc(C)s2)n1 0.01
CCN(CC(=O)Nc1ccc(NC(C)=O)cc1)C(=O)C1CC(=O)N(Cc2ccc(C)cc2)C1 (stereo unspecified) 1.85
CCCCN(C(=O)c1ccc(C)o1)c1c(N)n(CCCC)c(=O)[nH]c1=O 1.81
COc1ccc(NC(=O)CN(C)C(=O)/C=C/c2cn(Cc3ccccc3)nc2-c2cccnc2)cc1 0.01
CCCOc1ccc(Cl)cc1Nc1nc(NCCO)nc(N2CCCC2)n1 0.67
Cc1cc(C)cc(OCc2nnc(SCC(=O)OC3CCCCC3)o2)c1 2.83
COc1cccc(C(=O)NCCS(=O)(=O)NCC2CCCO2)c1 (stereo unspecified) 2.76
O=C(NCc1ccncc1)c1ccc(NS(=O)(=O)c2cccc([N+](=O)[O-])c2)cc1 0.45
Cc1cc(C)c(-c2csc(NC(=O)CCCc3nc4ccccc4c(=O)[nH]3)n2)c(C)c1 0.9
CCCOc1ccc(Cn2ccnc2)cc1[N+](=O)[O-] -0.79
Cn1c(-c2ccco2)nc2cc3ccccc3cc21 0.04
CCN(CC)c1ccc(S(=O)(=O)N2CCCCC2)cc1NC(=O)C1=COCCO1 1.68
N#CCCN(C(=O)COC(=O)C1CCN(c2ccc(C(F)(F)F)cn2)CC1)c1ccc(F)cc1 0.96
CCCC(=O)N1CCc2[nH]c3ccccc3c2C1 0.74
CC1CCN(C(=O)COC(=O)c2cc(S(=O)(=O)N3CCOCC3)ccc2Cl)CC1 -1.43
Cc1cc(C)cc(NC(=O)COc2coc(CN3CCN(c4ccccc4)CC3)cc2=O)c1 0
CSc1ncc(Sc2ccccc2)c(C(=O)O)n1 0.25
COc1ccccc1OCCCCCCN1CCN(C)CC1 1
CN(CC(=O)NCc1cccnc1)S(=O)(=O)c1cc(Cl)ccc1Cl 0.05
COc1cc(C(=O)N(C)Cc2cccc(OC)c2OC)ccc1OCC(=O)Nc1cccc(C(F)(F)F)c1 1.36
Cc1nnc(SCC(=O)NCCOc2ccc(Cl)cc2)n1-c1ccccc1 -0.16
CC(Nc1nc(N2CCN(CCO)CC2)nc2ccccc12)c1ccccc1 (stereo unspecified) -0.6
Cc1onc(-c2ccccc2Cl)c1C(=O)OCc1nnc(-c2ccccc2)o1 0.59
COc1ccccc1CN1CCN(C(c2ccccc2)c2ccccc2)CC1 -0.07
O=C(CN1C(=O)c2ccccc2C1=O)NCc1ccc(C(=O)O)cc1 -0.03
COCC(C)NCc1cc(Br)ccc1OC (stereo unspecified) 1.7
COc1ccc(Cl)cc1NC(=O)CN(C)C(=O)c1cc(-c2cccs2)nn1-c1ccccc1 -0.85
O=C(O)CN1CCN(C(c2ccccc2)c2ccccc2)CC1 0.58
CC12CCC(=O)N1C(C(=O)NCCN1C(=O)S/C(=C\c3ccccc3F)C1=O)CS2 (stereo unspecified) 1.85
COc1ccc(C(=O)Nc2cccc(NC(=O)c3ccc(OC)cc3OC)n2)c(OC)c1 1.64
CC(C)Nc1nnc(SC(C)C(=O)N(C)C2CCCCC2)s1 (stereo unspecified) 1.34
CC1CC(C)(C)NC(=S)N1CCC(=O)N1CCN(Cc2ccccc2)CC1 (stereo unspecified) -0.96
O=C(NCCCc1ccccc1)C(=O)NCC1OCCN1S(=O)(=O)c1ccccc1 (stereo unspecified) 0.45
CN(C)S(=O)(=O)c1cccc(-c2nn(-c3ccccc3)cc2/C=C2\SC(=S)N(CC(=O)O)C2=O)c1 0.81

B-score, active:
COc1cc(S(=O)(=O)N2CCN=C2c2ccccc2)ccc1Cl -5.41
Nc1ccccc1SCc1cc([N+](=O)[O-])cc2c1OCOC2 -4.96
CC(C)(C)CC(C)(C)NCC(O)COCCOc1ccc(Br)cc1 (stereo unspecified) -6.18
Cc1cc(OCCN2CCCC2)cc(C(C)C)c1 -4.28
CC(Nc1nc(N2CCCC2)nc2ccccc12)c1ccccc1 (stereo unspecified) -4.56
CN(C)CCOCCOc1ccc(Cl)c2ccccc12 -5.07
O=C(Nc1ccccc1Cl)/C(Cl)=C(\Cl)S(=O)c1ccccc1 (stereo unspecified) -14.3
COc1cc(CNCc2ccc(OC)c3ccccc23)cc(OC)c1OC -6.99
CCCCCCCCn1c2c(c(=N)c3c1CCC3)CCCC2 -14.8
CCCCOc1ccc(CSC(=N)N)cc1[N+](=O)[O-] -5.22
CC(C)c1ccc(N2CCN(C(=O)c3ccccc3NC(=O)/C=C(\C(=O)O)c3ccccc3)CC2)cc1 -8.79
O=C(CCCN1CCc2[nH]c3ccc(F)cc3c2C1)c1ccc(F)cc1 -7.87
Clc1ccc(-c2cc(C3CCNCC3)[nH]n2)c(Cl)c1 -12.6
C=CCN(c1ccc(Cl)cc1)S(=O)(=O)c1cccc(C(=O)OCC(=O)N(C)C)c1 -4.24
CN(Cc1ccccc1)CC(O)COc1ccc(CNCc2cc3ccccc3s2)cc1 (stereo unspecified) -11.4
CCn1cc(CN2CCC(C(=O)Nc3cccc(-c4cccc(Cl)c4)c3)CC2)cn1 -6.62
CCN(CC)CCC(c1ccc2c(c1)OCO2)c1c(OC)cc(OC)c2c(-c3ccccc3)cc(=O)oc12 (stereo unspecified) -6.31
O=C(CSc1nnc(-c2cccs2)n1Cc1ccco1)c1ccc2c(c1)OCO2 -4.78
CCCCCCCCCCOC(=O)Cn1c(COc2ccc(C)cc2)[n+](C)c2ccccc21 -17.5
